# Compound activity as filed in PubChem BioAssay.
# Most compounds without a hit are left out; they make up all but 6.5% or so of the library.
# Marburg entry inh: qHTS for inhibitors of binding or entry into cells for Marburg Virus. AID 540276, 2011. Marburg virus pseudotyped entry inhibition, cell reporter. 1.8% of 300,000 active. Potency, µM (titrated, usually from 37.8 µM), without a hit: top-dose activity change, negative = inhibition, most hits filed as inhibitors; calls by dose curve; tested in HEK293 cells; note: potency is the fitted concentration of half-maximal effect
# VACV Venus inh: qHTS for Stage-Specific Inhibitors of Vaccinia Orthopoxvirus: Venus Reporter Primary qHTS; Vaccinia virus Venus reporter expression, fluorescence; Potency, µM (highest dose often 36.5 µM), inactives show at the highest dose activity change, negative = inhibition, actives largely listed as inhibitors; 0.46% of 330,000 active; AID 720580, 2013; calls by dose curve; tested in A549 cells; note: potency is the fitted concentration of half-maximal effect; nearly all actives have a fitted effect of over 30% in size
# Vaccinia mCherry: qHTS for Stage-Specific Inhibitors of Vaccinia Orthopoxvirus: mCherry Reporter Primary qHTS | 0.63% of 310,000 active | Potency, µM (doses to about 36.5 µM), for the others: at the top dose activity change, negative = inhibition, actives largely listed as inhibitors | AID 720579, 2013 | Vaccinia virus mCherry reporter infection, fluorescence; calls by dose curve; tested in A549 cells; note: potency is the fitted concentration of half-maximal effect; nearly all actives have a fitted effect of over 35% in size
# HCMV antiviral: qHTS Assay for inhibitors of the human cytomegalovirus (HCMV); HFF cells, HCMV-luciferase reporter, 72 h; stronger effect = lower value; 4.5% of 410,000 active; activity change, negative = inhibition, % at 57.5 µM; in the data active = activity change below about -60%; inconclusive = no clear call, values can overlap the other calls; inactive = above about -39%
#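 After 16 h attachment at 37C, HFF cells received test compound and HCMV-luciferase (1 PFU/cell); reporter luminescence read 72 h later, data normalized against buffer-only and known inhibitor Salinomycin.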
# LASV entry inh: qHTS for Inhibitors of binding or entry into cells for Lassa Virus; Lassa virus pseudotype entry inhibition, cell reporter; Potency, µM (series often up to 37.9 µM), for inactives: at the top dose activity change, negative = inhibition, actives largely listed as inhibitors; 1.2% of 300,000 active; AID 540256, 2011; calls by dose curve; tested in HEK293 cells; note: potency is the fitted concentration of half-maximal effect; nearly all actives have a fitted effect of over 50% in size
# FMDV antiviral: High Throughput Screening for Foot and Mouth Disease Virus Antivirals; 1.2% of 410,000 active; FMDV antiviral cell-based qHTS; Potency, µM (series often up to 57.9 µM), inactives show top-dose activity change, negative = inhibition, actives largely listed as inhibitors; AID 1159524, 2015; calls by dose curve; tested in HEK293T cells; note: read-out not given here; potency is the fitted concentration of half-maximal effect; nearly all actives have a fitted effect of over 45% in size
# The depositor's hits bear a star; i = inactive; ? = inconclusive; . = no result given; [ ] = dose if it differs, or a comment. % is set by controls: 0 for no effect and ±100 for the full control effect.
SMILES,Marburg entry inh,VACV Venus inh,Vaccinia mCherry,HCMV antiviral,LASV entry inh,FMDV antiviral
CN(c1ccc(OCC(=O)N2CCN(C/C=C/c3ccccc3)CC2)cc1)S(=O)(=O)c1cccs1,.,.,.,-82*,.,?
CC(C)C(N)c1csc(NC(=O)Nc2cccc(C(F)(F)F)c2)n1 (configuration not stated),.,-24%,-8%,3,.,-12%
COc1ccc2c(Sc3ccc(Cl)cc3)c(C(=O)N3CCCCC3)[nH]c2c1,?,-15%,-10%,-101*,-22%[46.1 µM],70%
COc1ccc(NC(=O)c2ccc3c(SCC(=O)O)c4c(nc3c2)CCC4)c(OC)c1,20%[46.1 µM],1%,-8%,13,-2%[46.1 µM],-10%
O=C(CN1CCOCC1)Nc1cc(C(F)(F)F)ccc1Cl,?,-8%,-3%,-66*,2%,-22%
Cc1oc(-c2ccc(Cl)cc2)nc1CN1CCCC(C(=O)NC2CC2)C1 (configuration not stated),.,.,.,18,.,-9%
COc1ccc2ccccc2c1CN1CCCC(n2cc(C(=O)N3CCCC3)nn2)C1 (configuration not stated),.,-1%,-4%,.,.,12%
C=CCNC1=C(Cl)C(=O)c2ccccc2C1=O,?,13µM*,?,68,?,-14%
CN(C)CCCn1c(N)c(S(=O)(=O)c2ccccc2)c2nc3ccccc3nc21,-20%[46.1 µM],-4%[7.34 µM],-20%[7.34 µM],.,0%,12%
Cc1ccc(C2CC(=O)C=C(NCC(C)C)C2)cc1 (configuration not stated),-10%,-5%,-3%,-81*,-7%,-16%
COc1ccc(C(=O)Nc2ccc3oc(-c4cccc(Cl)c4)cc(=O)c3c2O)cc1,.,-12%,i,-67*,.,-14%
CN1C2CCC1C(C(=O)Oc1ccccc1)C(c1ccc(Cl)cc1)C2 (configuration not stated),.,.,.,-77*,.,.
COc1ccc(C(=O)NC(=S)NNC(=O)c2ccccc2O)cc1,13µM*,?,13µM*,39,-4%,10%
COc1ccc(-c2csc(NC(=O)c3ccc(N4C(=O)CCC4=O)cc3)n2)cc1,-8%,.,.,-67*,2%,?
CN1CCN(C(=O)c2ccc(Oc3ccc([N+](=O)[O-])cc3)cc2)CC1,12%[46.1 µM],1%,0%,26,-8%,-29%
CC(=O)N1CCN(c2cc(-c3ccccc3)nc3cc(-c4cccc(Cl)c4)nn23)CC1,.,?,?,-89*,.,18µM*
CC(=O)Nc1ccc(S(=O)(=O)Nc2ccccn2)cc1,17%[46.1 µM],-9%,-12%,30,-2%,-11%
CC(=O)c1ccc(OCc2cn(CC(=O)c3ccc(O)cc3)nn2)cc1C,.,.,.,.,-2%[46.1 µM],.
COc1ccc(OC)c2c1C(=O)CC2C (configuration not stated),.,-10%,i,15,.,-15%
C=CCNC(=S)Nc1ccccc1,3%,-5%,-13%,-15,13%,.
Cc1cc(C)cc(N2C(=O)CSC23C(=O)N(CC(=O)NCCc2ccccc2)c2ccccc23)c1 (configuration not stated),.,-24%,-27%,4,-4%[46.1 µM],-3%
COC(=O)c1ccc(O)cc1,18%,-3%,-12%,4,9%,10%
NC(=S)NN=Cc1nccc2c(N)cccc12,.,?,?,-39,.,38%
O=C(C1CCN(S(=O)(=O)Cc2ccccc2)CC1)N1CCN(c2ccccc2F)CC1,14%[46.1 µM],4%,-1%,2,1%[46.1 µM],-29%
CCC(C)NS(=O)(=O)c1ccc(NC(=O)C(Sc2ccccc2)c2ccccc2)cc1 (configuration not stated),?,?,?,-27,13µM*,-14%
SMILES,Marburg entry inh,VACV Venus inh,Vaccinia mCherry,HCMV antiviral,LASV entry inh,FMDV antiviral
CCOC(=O)C1=CCN(S(=O)(=O)c2ccccc2Cl)C1c1ccc(Cl)cc1 (configuration not stated),.,.,.,-28,.,.
COc1cc(C2c3c(-c4ccccc4O)n[nH]c3C(=O)N2Cc2ccco2)cc(OC)c1OC (configuration not stated),.,.,.,-4,.,-12%
COc1ccc(/C=C2/SC(=S)N(CCCC(=O)N3CCN(C)CC3)C2=O)cc1,?,?,?,-100*,-11%,13%
COc1ccc(C(CCN2CCCCC2)c2c(OC)cc(OC)c3c(-c4ccccc4)cc(=O)oc23)cc1 (configuration not stated),.,14µM*,-27%,2,.,18%
O=C(NCCCc1ccccc1)c1ccc(CS(=O)Cc2ccc(Cl)cc2)o1 (configuration not stated),.,.,.,-18,.,-13%
O=S(=O)(Nc1ccc2c(c1)OCCO2)c1cccc2nsnc12,14%,0%,i,-68*,19%,?
COc1ncccc1C(=O)NC1CCCc2c1cnn2-c1cc(C)cc(C)c1 (configuration not stated),?,-3%,-9%,-61*,-10%[46.1 µM],6%
Cc1ccc(NC(=O)CCCN2C(=O)C(c3ccccc3)Oc3cccnc32)c(C)c1 (configuration not stated),.,-25%,-12%,?,.,-12%
CCOC(=O)/C(C#N)=C\c1c(OCC)n(CC)c2ccccc12,?,-20%,-8%,-69*,?,?
CCN(CC)CCCNC1=C(Cl)C(=O)c2ccccc2C1=O,?,?,?,-94*,?,28µM*
COc1ccccc1NC(=S)N(Cc1ccccc1)Cc1cccs1,1.4µM*,-4%,-11%,-20,-2%,17%
Cc1nnsc1C(=O)NCC1Cc2cccc(-c3ncccn3)c2O1 (configuration not stated),.,-2%,-9%,.,.,-15%
C=C[C@]1(C)C=C2C(=O)[C@@]3(O)OC(=O)[C@@]4(CCCC(C)(C)[C@H]34)[C@@]2(O)CC1,.,10µM*,8.9µM*,-101*,.,2.8µM*
c1ccc(-c2nn3c(-c4ccccc4)nnc3s2)cc1,5%,-25%,-25%,-28,-1%,-6%
CC1(Cc2cc(Cl)ccc2C(F)(F)F)C(=O)Nc2cc(F)ccc21 (configuration not stated),.,-8%,-11%,.,.,-8%
Oc1c(CN2CCN(c3ccccn3)CC2)cc(Cl)c2cccnc12,7.1µM*,11µM*,.,.,13µM*,?
Cc1ccc(C(=O)C[n+]2cc(-c3ccc(C)cc3)n3c2CCCCC3)cc1,?,-24%,-12%,-102*,?,10µM*
CCN(CC(=O)NCc1ccc(F)cc1)C(=O)c1oc2ccccc2c1C,8.9µM*,4%,-7%,-35,?,34%
